Among all 290,000 compounds or so, about 370 (0.13%) were called active.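 The calls were made as follows: active = spots per cell inhibited over 60%, with over 100 cells counted and total cytoplasm intensity under 500,000; inconclusive = wells with under 100 cells, flagged as likely toxic; inactive = the rest.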 The entries come from a sample that favours actives as a whole. Potency and affinity values are given separately.
These compounds were tested against G-protein coupled receptor 55 (Homo sapiens) (UniProt Q9Y2T6) (assay: inhibition of LPI-stimulated GPR55 beta-arrestin translocation – imaging, U2OS, beta-arrestin-GFP, LPI agonist, primary screen (AID 2013;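 also: U2OS cells stably carrying GPR55 and arrestin-GFP stimulated by 5 µM LPI near EC80; imaged beta-arrestin-GFP aggregate spots per cell after agonist stimulation; plate controls were LPI-stimulated DMSO wells for no effect and DMSO wells without LPI for full effect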)). Details: LPI antagonism, at 10 µM, active compounds read high.
Sequence of G-protein coupled receptor 55 (Homo sapiens) (Q9Y2T6 whole entry, looked up): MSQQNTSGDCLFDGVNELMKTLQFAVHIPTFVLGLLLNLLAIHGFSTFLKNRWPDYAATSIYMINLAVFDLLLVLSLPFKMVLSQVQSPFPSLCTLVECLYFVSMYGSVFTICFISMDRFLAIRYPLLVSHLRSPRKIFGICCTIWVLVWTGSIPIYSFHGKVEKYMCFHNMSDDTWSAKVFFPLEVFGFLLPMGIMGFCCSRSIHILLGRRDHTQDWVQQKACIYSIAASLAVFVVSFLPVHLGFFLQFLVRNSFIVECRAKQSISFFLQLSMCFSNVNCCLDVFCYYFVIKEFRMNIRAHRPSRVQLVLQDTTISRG

inhibition, inactive:
COC(=O)c1cccc(S(=O)(=O)N2CCC(c3nc4ccccc4o3)CC2)c1 4.8%
Cc1cc(C)c(C(=O)CN2C(=O)NC3(CCC(C)CC3)C2=O)cc1C (stereo unspecified) 0.1%
CC1=CC(=C(C#N)C#N)C=C(C)N1CCN1CCN(C(=O)Nc2cccc(Cl)c2)CC1 3.5%
Cc1nc(-c2ccc(Cl)cc2)sc1C1(C)CC(c2cccc(Cl)c2)=NO1 (stereo unspecified) 2.4%
COc1ccc(NC(=O)N2CCN(c3cccc(C(F)(F)F)c3)CC2)cc1 12.5%
CC(=O)Oc1ccc2ccccc2c1C(NC(=O)Cc1ccccc1)c1ccc(Cl)cc1 (stereo unspecified) 3.5%
COc1ccc(CCN2C(=O)c3[nH]nc(-c4ccccc4O)c3C2c2ccccc2)cc1OC (stereo unspecified) 1.6%
Cc1ccc(CNC(=O)c2nnn(CC(=O)Nc3cccc(C)c3C)c2N)cc1 18.1%
Cc1cc(OCC(=O)Nc2ccc(CN3CCOCC3)cc2)c2c(C)c(C)c(=O)oc2c1 18.4%
C[C@H](NC(=O)c1nc[nH]c1C(=O)NCc1ccc(CNC(=O)OC(C)(C)C)cc1)C(=O)OC(C)(C)C 18.1%
O=C(N1CCN(c2ccc(F)cc2)CC1)C12CC3CC(CC(C3)C1)C2 1.6%
O=C(NC(=S)Nc1ccc(Cl)c(C(=O)O)c1)c1cccc(COc2ccccc2)c1 3.5%
CCOC(=O)CSc1nc2c(sc(=S)n2-c2ccc(OCC)cc2)c(=O)[nH]1 -5.3%
Cc1cccc(N(CC(O)CON=C2c3ccccc3-c3ccccc32)S(C)(=O)=O)c1 (stereo unspecified) 30.8%
Cc1cc(C)n(CC(=O)O)c(=O)c1[N+](=O)[O-] 1.7%
N=C1S/C(=C\c2ccccc2F)C(=O)N1c1ccc(F)cc1 7.1%
NC(=O)[C@@H]1CCOc2c(F)cc([N+](=O)[O-])cc2C(=O)N[C@@H](CO)C(=O)NCC(=O)N1 1.8%
Cc1cc(C)c(C)c(OCCN2CC(C)OC(C)C2)c1 (stereo unspecified) -23.1%
N#C/C(=C\c1ccc(N2CCOCC2)o1)C(=O)Nc1ccc(O)cc1 -2.9%
COc1ccc(/C=C(\C#N)C(=O)NC(C)c2ccccc2)cc1O (stereo unspecified) 4.5%
O=C(Nc1nnc(-c2ccccc2)o1)c1cc(Cl)sc1Cl -2.3%
COc1ccc2cc(C(=O)N/N=C/c3sc4ccccc4c3O)ccc2c1 4.9%
O=C1C2C3C=CC(C3)C2C(=O)N1CCCCCCN1C(=O)C2C3C=CC(C3)C2C1=O (stereo unspecified) 12%
CC(=O)O[C@@H]1[C@H]2[C@@H](C[C@@H](C)[C@@H]3CCC(=O)[C@@]13C)OC(=O)[C@@H]2C 6.6%
C=C1C(=O)O[C@H]2C[C@]3(C)C([C@@H](OC(=O)/C(C)=C/C)[C@H]12)[C@](C)(O)CC[C@H]3O (stereo partly specified) 10.2%
C[C@@H]1C[C@@H]2OC(=O)[C@]3(C)[C@H]2[C@@H](OC3(C)O)[C@]2(C)C(=O)C=C[C@H]12 (stereo partly specified) 6.3%

Source: PubChem BioAssay AID2013 (Sanford-Burnham Center for Chemical Genomics, 2009)
